The panel holds about 79,000 compounds, 15% with a hit somewhere; the sample as a whole holds those more often. A number with no mark means an inactive call. Active and inactive are the calls of the source. Rule as the data show it: active = growth inhibition above about 70%; inactive = the rest.

Test [1] in a line: NCI Yeast Anticancer Drug Screen. Data for the rad50 strain (AID 155).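 Also: 0% = growth of vehicle-only cultures of the same strain.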 Conditions: S. cerevisiae rad50 strain growth inhibition, active compounds read high. In short, it runs like this:
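Yeast carrying a defined DNA repair defect were exposed to test compounds, and growth was compared with vehicle-treated controls to give percent inhibition.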

Test [2] in a line: NCI Yeast Anticancer Drug Screen. Data for the mec2-1 strain (AID 157). Conditions: S. cerevisiae mec2-1 strain, active compounds read high. In short, it runs like this:
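Strain: mec2-1 (DNA repair/cell cycle alteration). Compound exposure, then growth measured; inhibition expressed relative to vehicle.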

Test [3] is described as follows: NCI Yeast Anticancer Drug Screen. Data for the sgs1 mgt1 strain (AID 161).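 Also: 0% = growth of cultures given vehicle only.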 The following applies: S. cerevisiae sgs1 mgt1 strain, active compounds read high. In short, it runs like this:
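Mutant yeast exposed to compound; growth scored against vehicle-only wells.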

A short description of test [4]: NCI Yeast Anticancer Drug Screen. Data for the cln2 rad14 strain (AID 165).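 Also: 0% = growth equal to vehicle treated cultures.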 The following applies: S. cerevisiae cln2 rad14 strain, active compounds read high. In short, it runs like this:
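Compounds are applied to the cln2 rad14 yeast strain, and growth is then compared with that of vehicle-treated cultures to give inhibition.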

A short description of test [5]: NCI Yeast Anticancer Drug Screen. Data for the bub3 strain (AID 167). Conditions: S. cerevisiae bub3 mutant strain, active compounds read high. Put shortly: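 Compounds were applied to a genetically altered yeast strain carrying a cell-cycle control defect. Growth inhibition was scored against vehicle-treated controls.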
Test [6] in a line: NCI Yeast Anticancer Drug Screen. Data for the mlh1 rad18 strain (AID 175). Conditions: S. cerevisiae mlh1 rad18 strain growth inhibition, active compounds read high. Put shortly: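 Read-out is yeast growth inhibition, calculated against vehicle-only controls. The compound was applied to a strain engineered with DNA damage repair alterations.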
Where [7] appears, read: at 5.0 µM (retest, dose inferred, filed as 0.5).
The mark [8] stands for this setting: at 50.0 µM (retest, dose inferred, filed as 5.0).

With `CN(C)C(=O)c1cc(Cl)cc(-c2ccccc2)c1O`, the growth inhibition in test [1] (setting [7]) was 1%; in test [1] (setting [8]), 67%; in test [1] (at 50.0 µM), 40.5%; in test [2] (setting [7]), 1%; in test [2] (setting [8]) it was 74% (active); in test [2] (at 50.0 µM), 32.1%. The growth inhibition in test [3] (setting [7]) is -1%; in test [3] (setting [8]) it was 68%; in test [3] (at 50.0 µM) it was 46.1%; in test [4] (setting [7]), -5%; in test [4] (setting [8]), 38%; in test [4] (at 50.0 µM) it was -6.75%. The growth inhibition in test [5] (setting [7]) was 1%; in test [5] (setting [8]) it was 86% (active); in test [5] (at 50.0 µM), 60.2%; in test [6] (setting [7]), 1%; in test [6] (setting [8]), 93% (active); in test [6] (at 50.0 µM), 78.8% (active).
Consider `O=C(Nc1ccccc1)OCCN=C1c2ccccc2CCc2ccccc21`, for which the growth inhibition in test [1] (setting [7]) is 4%; in test [1] (setting [8]) it was 95% (active); in test [1] (at 50.0 µM), 66.1%; in test [2] (setting [7]), -35%; in test [2] (setting [8]), 96% (active); in test [2] (at 50.0 µM), 76.2% (active). The growth inhibition was -27% in test [3] (setting [7]); 95% (active) in test [3] (setting [8]); 81.7% (active) in test [3] (at 50.0 µM); -30% in test [4] (setting [7]); 94% (active) in test [4] (setting [8]); 84% (active) in test [4] (at 50.0 µM). Further, the growth inhibition is -30% in test [5] (setting [7]); 96% (active) in test [5] (setting [8]); 83.9% (active) in test [5] (at 50.0 µM); -22% in test [6] (setting [7]); 95% (active) in test [6] (setting [8]); 88.8% (active) in test [6] (at 50.0 µM).
With `CCCCCCCCCCCCCCCC[N+](C)(C)C(C)c1ccccc1` (stereo not given), the growth inhibition in test [1] (setting [7]) is 98% (active); in test [1] (setting [8]) it was 98% (active); in test [1] (at 50.0 µM), 90.5% (active); in test [2] (setting [7]), 98% (active); in test [2] (setting [8]) it was 99% (active); in test [2] (at 50.0 µM), 90.7% (active). The growth inhibition in test [3] (setting [7]) was 99% (active); in test [3] (setting [8]), 99% (active); in test [3] (at 50.0 µM), 90.5% (active); in test [4] (setting [7]) it was 99% (active); in test [4] (setting [8]) it was 99% (active); in test [4] (at 50.0 µM), 86% (active). Moreover, the growth inhibition is 98% (active) in test [5] (setting [7]); 98% (active) in test [5] (setting [8]); 92.6% (active) in test [5] (at 50.0 µM); 98% (active) in test [6] (setting [7]); 97% (active) in test [6] (setting [8]); 91.8% (active) in test [6] (at 50.0 µM).
On to `COC1CCC(/C(C#N)=C/c2ccco2)CC1` (stereo not given), for which the growth inhibition in test [1] (setting [7]) was 17%; in test [1] (setting [8]), 22%; in test [1] (at 50.0 µM) it was 61.7%; in test [2] (setting [7]), -5%; in test [2] (setting [8]), 13%; in test [2] (at 50.0 µM), 57.3%. Also, the growth inhibition in test [3] (setting [7]) is -5%; in test [3] (setting [8]) it was 26%; in test [3] (at 50.0 µM), 78.2% (active); in test [4] (setting [7]), 22%; in test [4] (setting [8]), 29%; in test [4] (at 50.0 µM), -0.15%. The growth inhibition was 38% in test [5] (setting [7]); 58% in test [5] (setting [8]); 79.6% (active) in test [5] (at 50.0 µM); 8% in test [6] (setting [7]); 49% in test [6] (setting [8]); 57.1% in test [6] (at 50.0 µM).
For the molecule `CCC(C)C(C(=O)NOC(=O)c1ccccc1)/C(N)=N/OC(=O)c1ccccc1` (stereo not given), the growth inhibition was 89% (active) in test [1] (setting [7]); 99% (active) in test [1] (setting [8]); 99.5% (active) in test [1] (at 50.0 µM); 83% (active) in test [2] (setting [7]); 100% (active) in test [2] (setting [8]); 98.3% (active) in test [2] (at 50.0 µM). Besides, the growth inhibition in test [3] (setting [7]) was 96% (active); in test [3] (setting [8]), 99% (active); in test [3] (at 50.0 µM), 99.6% (active); in test [4] (setting [7]), 87% (active); in test [4] (setting [8]), 99% (active); in test [4] (at 50.0 µM), 99.5% (active). For the same molecule, the growth inhibition in test [5] (setting [7]) was 91% (active); in test [5] (setting [8]), 99% (active); in test [5] (at 50.0 µM) it was 99.4% (active); in test [6] (setting [7]), 97% (active); in test [6] (setting [8]), 99% (active); in test [6] (at 50.0 µM), 98.9% (active).
As for `OC(c1ccc(Cl)cc1)c1ccc(Cl)cc1`, the growth inhibition in test [1] (setting [7]) is -7%; in test [1] (setting [8]), 100% (active); in test [1] (at 50.0 µM) it was 79% (active); in test [2] (setting [7]) it was -11%; in test [2] (setting [8]), 100% (active); in test [2] (at 50.0 µM), 98.2% (active). The growth inhibition is -7% in test [3] (setting [7]); 100% (active) in test [3] (setting [8]); 75.2% (active) in test [3] (at 50.0 µM); -17% in test [4] (setting [7]); 100% (active) in test [4] (setting [8]); 85.3% (active) in test [4] (at 50.0 µM). Further, the growth inhibition is -11% in test [5] (setting [7]); 100% (active) in test [5] (setting [8]); 98.8% (active) in test [5] (at 50.0 µM); -6% in test [6] (setting [7]); 99% (active) in test [6] (setting [8]); 85.2% (active) in test [6] (at 50.0 µM).
With `CCCCCCCCN1C(=O)c2ccccc2S1(=O)=O`, the growth inhibition is -2% in test [1] (setting [7]); 95% (active) in test [1] (setting [8]); 22.9% in test [1] (at 50.0 µM); -4% in test [2] (setting [7]); 96% (active) in test [2] (setting [8]); 32.1% in test [2] (at 50.0 µM). For the same molecule, the growth inhibition in test [3] (setting [7]) was -2%; in test [3] (setting [8]), 94% (active); in test [3] (at 50.0 µM) it was 73.8% (active); in test [4] (setting [7]), -17%; in test [4] (setting [8]), 95% (active); in test [4] (at 50.0 µM), -27.6%. The growth inhibition in test [5] (setting [7]) is 25%; in test [5] (setting [8]), 96% (active); in test [5] (at 50.0 µM) it was 89.2% (active); in test [6] (setting [7]), -2%; in test [6] (setting [8]), 95% (active); in test [6] (at 50.0 µM) it was 76.2% (active).
For `CC(=O)C1CCCCC1/C=C/[N+](=O)[O-]` (stereo not given), the growth inhibition in test [1] (setting [7]) was 23%; in test [1] (setting [8]) it was 93% (active); in test [1] (at 50.0 µM), 99.5% (active); in test [2] (setting [7]), 16%; in test [2] (setting [8]) it was 74% (active); in test [2] (at 50.0 µM), 99.7% (active). Moreover, the growth inhibition was 25% in test [3] (setting [7]); 93% (active) in test [3] (setting [8]); 99.1% (active) in test [3] (at 50.0 µM); 6% in test [4] (setting [7]); 27% in test [4] (setting [8]); 99% (active) in test [4] (at 50.0 µM). The growth inhibition in test [5] (setting [7]) is 30%; in test [5] (setting [8]) it was 91% (active); in test [5] (at 50.0 µM), 99.5% (active); in test [6] (setting [7]), 42%; in test [6] (setting [8]) it was 97% (active); in test [6] (at 50.0 µM) it was 99.2% (active).
As to `C=C1CC23CCC4C(C)(C(=O)O)CCCC4(C)C2CCC1C3` (stereo not given), the growth inhibition is 27% in test [1] (setting [7]); 98% (active) in test [1] (setting [8]); 90.5% (active) in test [1] (at 50.0 µM); 40% in test [2] (setting [7]); 98% (active) in test [2] (setting [8]); 91% (active) in test [2] (at 50.0 µM). Further, the growth inhibition in test [3] (setting [7]) is 18%; in test [3] (setting [8]) it was 97% (active); in test [3] (at 50.0 µM) it was 90% (active); in test [4] (setting [7]), 19%; in test [4] (setting [8]) it was 97% (active); in test [4] (at 50.0 µM) it was 87.2% (active). For the same molecule, the growth inhibition in test [5] (setting [7]) is 13%; in test [5] (setting [8]), 97% (active); in test [5] (at 50.0 µM) it was 89.3% (active); in test [6] (setting [7]) it was 49%; in test [6] (setting [8]), 98% (active); in test [6] (at 50.0 µM), 82% (active).
Regarding `CCCCCCCCCCNC(=O)C[n+]1cccc(C(=O)Nc2ccccc2)c1`, the growth inhibition is 4% in test [1] (setting [7]); 99% (active) in test [1] (setting [8]); 99.7% (active) in test [1] (at 50.0 µM); 10% in test [2] (setting [7]); 100% (active) in test [2] (setting [8]); 99.8% (active) in test [2] (at 50.0 µM). The growth inhibition in test [3] (setting [7]) is -13%; in test [3] (setting [8]), 100% (active); in test [3] (at 50.0 µM), 99.9% (active); in test [4] (setting [7]), 3%; in test [4] (setting [8]), 99% (active); in test [4] (at 50.0 µM), 99.2% (active). Moreover, the growth inhibition in test [5] (setting [7]) was -1%; in test [5] (setting [8]), 99% (active); in test [5] (at 50.0 µM), 99.6% (active); in test [6] (setting [7]), 28%; in test [6] (setting [8]), 100% (active); in test [6] (at 50.0 µM), 99.8% (active).
